Hits are enriched below; roughly 17% of the tested compounds scored in any of these assays.
HT1080 IDH1KD tx = kills HT-1080 cells with IDH1 knockdown; 360,000 tested, 2% active; Potency, µM (top dose mostly 46.1 µM), without a hit: at the top dose activity, negative = toxicity, hits mostly cytotoxic; AID 686971; HT-1080 IDH1 knockdown viability, ATP luminescence, 48 h;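 note: 0% = DMSO wells and -100% = cell-free medium wells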
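CellTiter-Glo luminescence after 48 h compound exposure at 37 degrees C of IDH1-knockdown HT-1080 cells in 5% FBS RPMI. %Activity scaled between DMSO wells and cell-free media wells, with curves fitted and assigned curve classes.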
TGFb inhibitor = inhibitors of TGF-b signaling; HepG2 CAGA-GFP TGF-b/SMAD3 reporter, GFP fluorescence, 18 h; TGF-beta stimulated, 500 pg/mL final; AID 588855; 410,000 tested, 1.2% active; Potency, µM (top dose mostly 46.1 µM), for the others: at the highest dose activity, negative = inhibition, hits mostly inhibitors; note: % is set by controls: 0 for no effect and ±100 for the full control effect; nearly all actives have a fitted effect of over 65% in size
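GFP signal (ex488/em500-530) from TGF-beta-stimulated HEPG2 CAGA-GFP cells, 500 pg/mL final, 18 h at 37 degrees C in DMEM plus 1% FBS, normalized to unstimulated and DMSO-stimulated controls.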
TDP1 cell CPT = DT40-hTDP1 cell growth loss with CPT; chicken DT40 Tdp1-/-;hTDP1 cells + 20 nM CPT, ATP luminescence, 48 h; Potency, µM (series often up to 46.2 µM), for inactives: top-dose activity change, negative = growth inhibition, usual class: inhibitors; 420,000 tested, 12% active; AID 686979; note: % is set by controls: 0 for no effect and ±100 for the full control effect; nearly all actives have a fitted effect of over 55% in size
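Chicken DT40 Tdp1-/- cells complemented with human TDP1, 400 cells/well, exposed to compounds plus 20 nM camptothecin for at least 48 h at 37 C; viability read as ATP content by CellTiter-Glo luminescence.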
TDP1 cell noCPT = qHTS for Inhibitors of human tyrosyl-DNA phosphodiesterase 1 (TDP1): qHTS in cells in absence of CPT; DT40 Tdp1-/- hTDP1 cells, no CPT, ATP luminescence, 48 h; Potency, µM (doses to about 46.2 µM), without a hit: at the highest dose activity change, negative = growth inhibition, hits mostly inhibitors; 420,000 tested, 15% active; AID 686978, 2013; note: % is set by controls: 0 for no effect and ±100 for the full control effect; nearly all actives have a fitted effect of over 55% in size
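Readout: luminescence from CellTiter-Glo after 30 min in the dark at RT. Cells: DT40 Tdp1-/- with stable hTDP1, 400/well. Exposure: compounds alone, ≥48 hr, 37 °C.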
HepG2 tox = kills HepG2 cells in TGF-b inhibitor counter-screen; HepG2 CAGA-GFP viability, ATP luminescence, 18 h; Potency, µM (titrated, usually from 46.1 µM), inactives show top-dose activity change, negative = cytotoxicity, actives largely listed as cytotoxic; 410,000 tested, 0.76% active; AID 588856
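CellTiter-Glo luminescence gave cytotoxicity after 18 hours at 37 degrees C. The cells were HepG2 CAGA-GFP in 1% FBS DMEM, stimulated with 500 pg/mL TGF-beta after compound addition. %Activity was normalised to no-cell wells (complete cell-killing) and DMSO (no toxicity), and curves were fitted and classified.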
HT1080-NT tox = kills 2HG-producing HT-1080-NT fibrosarcoma cells; AID 686970; Potency, µM (titrated, usually from 46.1 µM), without a hit: at the highest dose activity, negative = less viability, actives largely listed as cytotoxic; 360,000 tested, 1.6% active; HT-1080-NT fibrosarcoma viability, CellTiter-Glo ATP luminescence, 48 h;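 note: NT is the 2HG producing partner of a matched IDH1 knockdown line; 0% = DMSO-treated cells and -100% = media-only wells without cells; nearly all actives have a fitted effect of over 55% in size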
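HT-1080-NT; 750 cells/well; 5% FBS RPMI; 48 h compound, 37 degrees C; CellTiter-Glo luminescence; curve fitting and curve-class assignment.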
* hit, by the source's call; ! = not active in a repeat; [ ] = another dose, or the depositor's remark. Calls come from the whole dose curve; as a rule, active = well fitted curve in the direction sought with a large enough effect; inconclusive = small, poorly fitted or top-dose-only effect, or another doubt; inactive = no such curve, though single readings can be large; an effect the other way counts as inactive or inconclusive. Potency is the fitted concentration of half-maximal effect.

Cn1c(O)c(C=NC2CCN(Cc3ccccc3)CC2)c(=O)n(C)c1=O was read as HT1080 IDH1KD tx 9.8%, TGFb inhibitor -8.4%, TDP1 cell CPT 7.5%, TDP1 cell noCPT 1.1%, HepG2 tox -5.3% and HT1080-NT tox 12.6%.
`O=P(O)(O)C12CC3CC(CC(C3)C1)C2` gave HT1080 IDH1KD tx -3.7%, TGFb inhibitor -14.7%, TDP1 cell CPT 1.2%, TDP1 cell noCPT 10.9%, HepG2 tox 13.4% and HT1080-NT tox 14.3%.
`CN1C(=O)C(=Cc2ccc(OCCN(C)c3ccccn3)cc2)C(=O)N(C)C1=O` gave HT1080 IDH1KD tx 11.1%, TGFb inhibitor 10.0%, TDP1 cell CPT -0.9%, TDP1 cell noCPT 9.4%, HepG2 tox 8.3% and HT1080-NT tox inconclusive.
Screening CC1(C)C(=O)C=C[C@@]2(C)C1=C(O)C(=O)[C@@]1(C)C2CC[C@@]2(C)C(c3ccoc3)C[C@H]3O[C@@]321 (some centres not stated) returned TDP1 cell CPT 11.6µM* and TDP1 cell noCPT 11.6µM*.
For CC1CC(C)CN(S(=O)(=O)c2ccc3c(c2)oc(=O)n3CC(=O)N(C)Cc2ccccc2)C1 (configuration not stated) the results were HT1080 IDH1KD tx 0.4%, TGFb inhibitor inconclusive, TDP1 cell CPT inconclusive, TDP1 cell noCPT inconclusive, HepG2 tox -27.9% and HT1080-NT tox -0.4%.
COc1ccc(CNCCc2c[nH]c3ccccc23)c(OC)c1OC was read as HT1080 IDH1KD tx inconclusive, TGFb inhibitor -1.3%, TDP1 cell CPT 16.4µM*, TDP1 cell noCPT 11.6µM*, HepG2 tox -37.5% and HT1080-NT tox -1.8%.
For O[C@@H]1CCCN2CCc3c([nH]c4ccccc34)[C@H]12 the results were HT1080 IDH1KD tx 6.8%, TGFb inhibitor -1.5%, TDP1 cell CPT 14.6µM*, TDP1 cell noCPT inconclusive, HepG2 tox -56.5% and HT1080-NT tox -10.8%.
Screening Nc1ccc2c3c(cccc13)-c1ccccc1-2 returned HT1080 IDH1KD tx inconclusive, TGFb inhibitor 97.0%, TDP1 cell CPT 1.6%, TDP1 cell noCPT -25.1%, HepG2 tox -18.4% and HT1080-NT tox inconclusive.
Screening CN1Cc2ccccc2-n2nncc2C1 returned HT1080 IDH1KD tx 1.2%, TGFb inhibitor 0.9%, TDP1 cell CPT -8.6%, TDP1 cell noCPT 0.7%, HepG2 tox -6.0% and HT1080-NT tox 7.3%.
Screening CN(C(=O)CSc1nc2ccc(NC(=O)COc3ccc(Cl)cc3)cc2s1)c1ccccc1 returned TGFb inhibitor -23.9%, TDP1 cell CPT 13µM*, TDP1 cell noCPT 10.3µM* and HepG2 tox -23.0%.
Cc1nn2c(=O)cc(COC(=O)c3ccccc3NC(=O)c3cccs3)nc2s1 was read as TGFb inhibitor -6.0%, TDP1 cell CPT 9.2µM*, TDP1 cell noCPT 10.3µM* and HepG2 tox -6.0%.
For CC12C=CC(=O)C=C1CCC1C2C(=O)CC2(C)C(=O)CCC12 (configuration not stated) the results were HT1080 IDH1KD tx 10.5%, TGFb inhibitor -1.4%, TDP1 cell CPT 8.9%, TDP1 cell noCPT -3.3%, HepG2 tox 6.0% and HT1080-NT tox 16.1%.
For COc1ccccc1CCNCc1ccc(OC)c(OC)c1OC the results were HT1080 IDH1KD tx -3.5%, TGFb inhibitor 6.1%, TDP1 cell CPT 25.9µM*, TDP1 cell noCPT 11.6µM*, HepG2 tox -32.1% and HT1080-NT tox -11.1%.
Cc1ccc(S(=O)(=O)N(C)C[C@@H]2OCc3ccccc3-c3c(n(C)c4ccccc34)C(=O)N([C@H](C)CO)C[C@@H]2C)cc1 was read as HT1080 IDH1KD tx inconclusive, TGFb inhibitor inconclusive, TDP1 cell CPT 23.1µM*, TDP1 cell noCPT inconclusive, HepG2 tox -22.3% and HT1080-NT tox -28.3%.
`O=c1c2ccccc2nc(-c2ccccc2)n1-c1ccccc1` gave HT1080 IDH1KD tx 0.2%, TGFb inhibitor inconclusive, TDP1 cell CPT inconclusive, TDP1 cell noCPT 8.2µM*, HepG2 tox -13.7% and HT1080-NT tox -4.0%.
`CCCCOP(=O)(c1ccc(N(C)C)cc1)C(O)c1ccc(C(C)C)cc1` (configuration not stated) gave HT1080 IDH1KD tx -0.8%, TGFb inhibitor inconclusive, TDP1 cell CPT inconclusive, TDP1 cell noCPT -17.5%, HepG2 tox -40.6% and HT1080-NT tox 1.7%.
For O=C(Nc1ccccc1)N1CCCC2(CCN(C(=O)Oc3ccccc3)CC2)C1 the results were TDP1 cell CPT 12.6% and TDP1 cell noCPT inconclusive.
`CC(C)(C)n1ncc2c(=O)n(Cc3cccc(Cn4cnc5c(cnn5C(C)(C)C)c4=O)c3F)cnc21` gave TGFb inhibitor inconclusive and HepG2 tox -29.6%.
`ClC1=C(Cl)[C@]2(Cl)[C@@H]3[C@@H]4C[C@@H]([C@H]5O[C@@H]45)[C@@H]3[C@@]1(Cl)C2(Cl)Cl` gave TDP1 cell CPT 4.3%[92.5 µM] and TDP1 cell noCPT -17.8%[92.5 µM].
For O=c1[nH]c2ccccc2n1C1CCN(C(c2cccs2)c2nnnn2Cc2ccccc2)CC1 (configuration not stated) the results were HT1080 IDH1KD tx 16.4µM*, TGFb inhibitor inconclusive, TDP1 cell CPT 18.4µM*, TDP1 cell noCPT 14.6µM*, HepG2 tox -31.3% and HT1080-NT tox 18.4µM*.
For Cc1cc(C(C)(C)C)cc(C)c1CC1=NCCN1 the results were HT1080 IDH1KD tx -12.7%, TGFb inhibitor -11.1%, TDP1 cell CPT inconclusive, TDP1 cell noCPT inconclusive, HepG2 tox -16.3% and HT1080-NT tox -4.2%.
For Cc1cccc(-c2nc(CN3C(=O)CN=C(c4ccccc4)c4ccccc43)c(C)o2)c1 the results were TGFb inhibitor inconclusive, TDP1 cell CPT inconclusive, TDP1 cell noCPT inconclusive and HepG2 tox -52.0%.
Screening Cc1ccc(C(=O)N[C@@H](C)CN2C3=NC[C@@H](Cc4ccccc4)N3C[C@H]2Cc2ccc(O)cc2)cc1Br returned HT1080 IDH1KD tx inconclusive, TGFb inhibitor inconclusive, TDP1 cell CPT 6.51µM*, TDP1 cell noCPT 7.31µM*, HepG2 tox -103.1% and HT1080-NT tox inconclusive.

Screening data as filed in PubChem.
